Most compounds without a hit are left out; they make up all but 2.1% or so of the library.
p53 PUMA act: mutant p53 pathway reactivation. SW480 PUMA-promoter luciferase. activation, % at 9.98 µM. 28,000 tested, 1.5% active; in the data active = activation above about 52%; inconclusive = no clear call, values can overlap the other calls
STK33 inh: human STK33 kinase inhibition; ADP-Glo luminescence, MBP substrate; inhibition, % at 12.5 µM; AID 2322; Q9BYT3; 27,000 tested, 0.44% active; in the data active = inhibition above about 20%; inconclusive = no clear call, values can overlap the other calls
Target sequence (Q9BYT3 whole entry, looked up): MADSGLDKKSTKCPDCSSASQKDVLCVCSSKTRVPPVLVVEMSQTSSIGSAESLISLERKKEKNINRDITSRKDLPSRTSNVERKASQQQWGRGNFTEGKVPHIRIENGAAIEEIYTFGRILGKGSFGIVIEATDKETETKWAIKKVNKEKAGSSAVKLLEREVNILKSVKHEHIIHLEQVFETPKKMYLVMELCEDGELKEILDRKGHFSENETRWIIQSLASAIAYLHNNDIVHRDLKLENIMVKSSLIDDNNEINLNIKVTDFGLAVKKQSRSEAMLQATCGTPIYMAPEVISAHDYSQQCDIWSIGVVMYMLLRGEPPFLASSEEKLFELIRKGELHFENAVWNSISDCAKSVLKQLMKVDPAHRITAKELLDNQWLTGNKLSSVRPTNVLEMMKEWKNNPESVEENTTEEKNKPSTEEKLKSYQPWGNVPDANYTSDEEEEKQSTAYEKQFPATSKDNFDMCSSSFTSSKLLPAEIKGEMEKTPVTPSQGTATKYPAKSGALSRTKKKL
ID4 binder: binders of human ID4 protein. P47928. small molecule microarray, Flag-ID4 binding, fluorescence F/B. calls only. 31,000 tested, 1.2% active; call rule not given here;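 also: a binder raises fluorescence above local background on the spot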
The depositor's hits bear a star; i = inactive; ? = inconclusive; · = no result given; + = active, no number.

SMILES	p53 PUMA act	STK33 inh	ID4 binder
CC(C)NC(=O)Nc1ccc2c(c1)C(=O)N([C@@H](C)CO)C[C@@H](C)[C@H](CN(C)S(=O)(=O)c1cccs1)OCCCC[C@H](C)O2	6	·	i
O=C(COc1ccc(Br)cc1)Nc1cccc(-c2nc3ccccc3o2)c1	74*	0	i
O=C1C(c2c(O)[nH]c3ccccc23)=Nc2ccccc21	-12	25*	i
COc1ccc(CN2C(=O)C(O)(CC(=O)c3cccs3)c3ccccc32)cc1OC (stereo unspecified)	-12	-2	i
O=C(CSc1nc(Nc2ccccc2)nc(N2CCOCC2)n1)Nc1ccccc1Cl	5	4	i
O=C(Cn1c(=O)n(-c2cccc(C(F)(F)F)c2)c(=O)c2sccc21)N1CCCc2ccccc21	-24	·	i
N#CC(C#N)=C(N)/C(C#N)=C/c1cc(O)c(O)c(O)c1	-9	20*	i
Nc1ncnc2c1c(I)cn2C1OC(CO)C(O)C1O (stereo unspecified)	-84	53*	i
COc1cc2ncnc(Nc3cccc(Br)c3)c2cc1OC	16	0	·
C[C@@H]1CN([C@@H](C)CO)C(=O)c2cc(C#Cc3cccnc3)cnc2O[C@@H]1CN(C)Cc1ccncc1	10	·	+
C[C@@H]1CN([C@@H](C)CO)C(=O)Cc2cc(NS(=O)(=O)c3ccccc3)ccc2O[C@H]1CN(C)C(=O)Nc1ccccc1	6	·	+
C[C@H]1CN([C@@H](C)CO)C(=O)c2cc(C#CC3(O)CCCC3)cnc2O[C@H]1CN(C)C(=O)Cc1ccccc1	-3	·	i
Cc1noc(C)c1S(=O)(=O)Nc1ccc2c(c1)C(=O)N([C@@H](C)CO)C[C@H](C)[C@@H](CN(C)C(=O)NC(C)C)OCCCC[C@H](C)O2	-12	·	i
CCOC(=O)c1cccc(NC(=O)COc2ccc(Br)cc2)c1	2	2	i
C[C@@H]1CN([C@H](C)CO)C(=O)c2cc(C#CCN(C)C)cnc2O[C@@H]1CN(C)S(=O)(=O)c1cn(C)cn1	·	·	i
COc1ccc(N(CC(=O)Nc2ccccc2C(=O)O)S(C)(=O)=O)cc1	8	1	i
CC(C)(C)c1ccc(OCC(=O)Nc2cccnc2)c(Br)c1	70*	-2	i
C[C@@H]1CN([C@@H](C)CO)S(=O)(=O)c2ccc(C#CC3CCCC3)cc2O[C@H]1CN(C)C(=O)Nc1cc(F)ccc1F	·	·	i
C[C@@H]1CCCCO[C@@H](CN(C)C(=O)Nc2ccccc2)[C@H](C)CN([C@H](C)CO)C(=O)c2cc(NC(=O)Nc3ccccc3)ccc2O1	-39	·	+
CC(=O)C(C#N)C(=O)Nc1cc(Br)ccc1Br (stereo unspecified)	10	22*	i
COc1ccc(-c2ccc3c(c2)O[C@@H](CN(C)C(=O)Nc2ccccc2F)[C@@H](C)CN([C@H](C)CO)S3(=O)=O)cc1	-18	·	·
COC(=O)c1ccc(NC(=O)CSc2cc(C)c3ccccc3n2)cc1	-2	11	i
CC(=O)Nc1ccccc1C(=O)OCc1cccc(C(=O)c2ccccc2)c1	94*	-1	i
O=C(COc1ccc([N+](=O)[O-])cc1)Nc1ccc2oc(-c3ccc(Br)cc3)nc2c1	15	3	i
C[N+](C)(C)CCCC[C@@H]1NC(=O)[C@H]2C[C@@H](C(=O)NCCCCCCN)[C@@H](c3ccc(O)cc3)N2C1=O	·	1	·
SMILES	p53 PUMA act	STK33 inh	ID4 binder
O=C1c2oc3ccccc3c(=O)c2C(c2ccc([N+](=O)[O-])cc2)N1CCCO (stereo unspecified)	11	-1	i
O=C(NCc1nc2ccccc2[nH]1)C1=C[C@H](C2CC2)C[C@H](OCc2ccc(CO)cc2)O1	·	·	+
C=C1C(=O)O[C@H]2C1C[C@@H](OC(C)=O)[C@@]1(C)[C@@H](OC(C)=O)C[C@@H](OC(C)=O)C(=C)[C@H]21 (stereo partly specified)	·	-1	·
C[C@H]1CN([C@@H](C)CO)C(=O)c2cc(-c3cccc(C(=O)N(C)C)c3)cnc2O[C@H]1CN(C)S(=O)(=O)c1cccc(F)c1	16	·	·
O=C(CC(=O)c1ccccc1)c1ccccc1	97*	-2	i
CN(C)CCCCNC(=O)[C@@H]1C[C@@H]2C(=O)NCC(=O)N2[C@@H]1c1ccc(O)cc1	·	-3	i
C[C@H](CO)N1C[C@H](C)[C@H](CN(C)C(=O)Nc2ccc(C(F)(F)F)cc2)Oc2c(NC(=O)Nc3cccc4ccccc34)cccc2C1=O	-12	·	+
C[C@@H]1CN([C@@H](C)CO)C(=O)Cc2cc(NC(=O)Nc3ccc(C(F)(F)F)cc3)ccc2O[C@@H]1CN(C)Cc1ccc(Cl)c(Cl)c1	·	0	·
C[C@H](CO)N1C[C@H](C)[C@H](CN(C)C)Oc2cc(-c3ccncc3)ccc2S1(=O)=O	9	·	·
C[C@@H]1CN([C@H](C)CO)C(=O)Cc2cc(N(C)C)ccc2O[C@@H]1CN(C)CC1CC1	·	0	i
C[C@@H]1CN([C@H](C)CO)S(=O)(=O)c2ccc(-c3cccc(C(=O)N(C)C)c3)cc2O[C@H]1CN(C)C(=O)Nc1ccc(F)cc1	10	·	+
O=C(O)C(O)Cc1c[nH]c2ccccc12 (stereo unspecified)	1	·	i
CC(=O)OCC(=O)[C@@]1(O)CCC2C3CCC4=CC(=O)C=CC4(C)C3[C@@H](O)C[C@@]21C (stereo partly specified)	·	-1	·
O=C(CSc1nc2ccccc2o1)Nc1ccc(N2CCOCC2)c(Cl)c1	96*	0	i
O=C(OCc1cccc(C(=O)c2ccccc2)c1)c1ccc(-c2nnc(-c3ccccc3)o2)cc1	71*	-1	i
COc1ccccc1OCC(=O)Nc1cccc(-c2nc3ccccc3s2)c1	67*	5	i
CCc1c(C)sc(NC(=O)CSc2nc(-c3ccccc3)cc(C(F)(F)F)n2)c1C#N	10	-1	i
Cc1cccc(OCC(=O)Nc2cccc(-c3nc4ccccc4s3)c2)c1	59*	1	i
Cc1nc2ccccc2n1CC(O)COc1ccc(C(=O)O)cc1 (stereo unspecified)	4	0	i
Cc1ccccc1-c1ccc2c(c1)O[C@H](CN(C)C)[C@H](C)CN([C@H](C)CO)S2(=O)=O	3	·	i
CNC[C@@H]1Oc2ccc(NS(C)(=O)=O)cc2CC(=O)N([C@@H](C)CO)C[C@@H]1C	-4	-1	+
N#Cc1ccc(Oc2ccc(C(=O)OCc3cccc(C(=O)c4ccccc4)c3)cc2)cc1C#N	8	4	i
CC(=O)N(C)C[C@H]1Oc2ncc(C#Cc3cccc(F)c3)cc2C(=O)N([C@H](C)CO)C[C@H]1C	·	·	i
CC(C)Oc1ccc2c(=O)c3cc(C(=O)O)ccc3oc2c1	71*	·	i
CC(C)c1ccccc1NC(=O)CCCN1C(=O)c2ccccc2C1=O	19	-1	i
SMILES	p53 PUMA act	STK33 inh	ID4 binder
Cc1cc(C)c(NC(=O)CSc2nnc(-c3ccc(Br)cc3)o2)c(C)c1	1	2	i
CNC[C@@H]1Oc2ncc(-c3ccccc3)cc2C(=O)N([C@H](C)CO)C[C@@H]1C	5	-6	i
C[C@@H]1CN([C@H](C)CO)S(=O)(=O)c2ccc(-c3ccc(C(=O)N(C)C)cc3)cc2O[C@@H]1CN(C)Cc1ccc2c(c1)OCO2	-15	·	+
O=C(CSc1nnc(-c2ccc(Cl)cc2)o1)Nc1ccccc1C(F)(F)F	68*	-2	i
COc1cc2c(cc1NC(=O)C(C)Oc1ccc(Br)cc1)oc1ccccc12 (stereo unspecified)	12	-2	i
COc1cccc(OC)c1C(=O)Nc1cccc(C(=O)Nc2ccccc2C(=O)O)c1	-2	2	i
Cc1nn(S(=O)(=O)c2ccccc2[N+](=O)[O-])c(C)c1Sc1ccccc1	-4	5	i
C[C@H]1CN([C@@H](C)CO)C(=O)c2cc(NC(=O)Nc3cccc4ccccc34)ccc2O[C@H]1CN(C)S(=O)(=O)c1ccc(Cl)cc1	·	1	·
CCn1c(SCC(N)=O)nnc1-c1ccc(Cl)cc1	-13	-1	i
C[C@H]1CN([C@@H](C)CO)C(=O)Cc2cc(NC(=O)Cc3cn(C)c4ccccc34)ccc2O[C@H]1CN(C)CC1CCCCC1	·	-1	·

From PubChem BioAssay
